Holding throughout (settings): 60 µM; 5 days; temperature: 20 °C
One experiment deals with Meloidogyne hapla J2. In words: proportion of mobile M. hapla J2 relative to DMSO control (fraction of DMSO control); higher = more viable, less nematicidal, active = 0.7 or less. Put shortly: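 Two biological replicates were run and averaged, each on 96-well plates in which about 25 M. hapla J2 sat in distilled water per well. Compound was pinned in to give 60 µM final and 0.6% v/v DMSO, and the sealed plates were shaken at 200 rpm and 20 °C for 5 days before 2 µL 1 M NaOH was added. Mobility was scored microscopically and divided by the mean from the plate's DMSO-only wells, of which there were eight.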

The subject of experiment [1] is Caenorhabditis elegans dauer (daf-2(e1370)). Kind of experiment: proportion of mobile C. elegans dauer larvae relative to DMSO control (fraction of DMSO control); higher = more viable, less nematicidal, active = 0.63 or less; extreme values may be limits of the assay. In short, it runs like this:
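Synchronized C. elegans daf-2(e1370) larvae were held at 25 °C for 48 h on MYOB plates with E. coli OP50 to form dauers, and about 20 dauers were added per 96-well well in liquid NGM. Compound was pinned to 60 µM final (0.6% v/v DMSO), and sealed plates were shaken at 200 rpm for 5 days at 20 °C. The proportion of mobile worms was scored under a dissection microscope relative to DMSO controls and averaged over two biological replicates.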

The test system of another experiment is Ditylenchus dipsaci. Kind of experiment: proportion of mobile D. dipsaci (mixed stage) relative to DMSO control (fraction of DMSO control); higher = more viable, less nematicidal, active = 0.86 or less; extreme values may be limits of the assay. Put shortly: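 The worms, D. dipsaci raised on pea plants in Gamborg B-5 agar, were recovered through a filter funnel into water. Each well of a 96-well plate then held about 20 of them in distilled water plus pinned compound at 60 µM final (0.6% v/v DMSO), and the sealed plates were shaken at 200 rpm at 20 °C for 5 days. Following addition of 2 µL 1 M NaOH, mobile worms were counted by microscopy, and mobility was expressed against DMSO controls as the average of two biological replicates.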

Molecules are shown by their SMILES. A number with no mark means an inactive call.

As to `Clc1ccc(OCc2nc(-c3cccnc3)no2)c(Cl)c1`, the “proportion of mobile M. hapla J2” value in the experiment on Meloidogyne hapla J2 was 0.998. Also, in experiment [1], the “proportion of mobile C. elegans dauer larvae” value was 1. Moreover, in the experiment with Ditylenchus dipsaci, the “proportion of mobile D. dipsaci” value is 1.

For the molecule `COc1ccc(-c2noc(CSc3nc4cc(C)ccc4[nH]3)n2)cc1`, the “proportion of mobile M. hapla J2” value with Meloidogyne hapla J2 was 0.861. Moreover, the “proportion of mobile C. elegans dauer larvae” value in experiment [1] is 1. For the same molecule, in the experiment on Ditylenchus dipsaci, the “proportion of mobile D. dipsaci” value is 1.

`O=C(CSc1nnc(-c2ccccc2Cl)o1)c1ccc2c(c1)CCCC2`: in the experiment on Meloidogyne hapla J2, the “proportion of mobile M. hapla J2” value is 0.914. Further, in experiment [1], the “proportion of mobile C. elegans dauer larvae” value was 1. In addition, in the experiment with Ditylenchus dipsaci, the “proportion of mobile D. dipsaci” value was 1.

Regarding `COc1ccc(-c2noc(COc3ccc(Br)c(C)c3)n2)cc1`, in the experiment with Meloidogyne hapla J2, the “proportion of mobile M. hapla J2” value was 0.972. Moreover, the “proportion of mobile C. elegans dauer larvae” value in experiment [1] was 1. Besides, the “proportion of mobile D. dipsaci” value with Ditylenchus dipsaci was 1.

As to `COc1cccc(-c2noc(COc3cc(C)ccc3C)n2)c1`, the “proportion of mobile M. hapla J2” value in the experiment with Meloidogyne hapla J2 was 0.873. In addition, in experiment [1], the “proportion of mobile C. elegans dauer larvae” value is 1. Also, the “proportion of mobile D. dipsaci” value with Ditylenchus dipsaci is 1.

Consider `COc1ccc(-c2nc(C3CCCCC3)no2)cc1`, for which, in the experiment on Meloidogyne hapla J2, the “proportion of mobile M. hapla J2” value is 0.896. In addition, the “proportion of mobile C. elegans dauer larvae” value in experiment [1] was 1. Also, the “proportion of mobile D. dipsaci” value with Ditylenchus dipsaci was 1.

For the molecule `Clc1cccc(-c2nc(-c3ccc4c(c3)OCO4)no2)c1`, the “proportion of mobile M. hapla J2” value in the experiment with Meloidogyne hapla J2 was 0.943. For the same molecule, in experiment [1], the “proportion of mobile C. elegans dauer larvae” value was 1. Also, the “proportion of mobile D. dipsaci” value in the experiment with Ditylenchus dipsaci was 1.

Take `COc1ccccc1-c1nc(-c2ccccc2)no1`: in the experiment on Meloidogyne hapla J2, the “proportion of mobile M. hapla J2” value is 1. Besides, in experiment [1], the “proportion of mobile C. elegans dauer larvae” value is 1. Moreover, the “proportion of mobile D. dipsaci” value in the experiment on Ditylenchus dipsaci was 1.

As for `CNC(=O)c1ccccc1-c1nc(-c2ccc(Cl)cc2)no1`, the “proportion of mobile M. hapla J2” value in the experiment on Meloidogyne hapla J2 was 0.985. The “proportion of mobile C. elegans dauer larvae” value in experiment [1] is 1. Moreover, in the experiment on Ditylenchus dipsaci, the “proportion of mobile D. dipsaci” value is 1.

For `Cc1cnnn1-c1ccc(-c2nc(-c3ccc(Cl)cc3)no2)cc1`, the “proportion of mobile M. hapla J2” value with Meloidogyne hapla J2 is 0.963. The “proportion of mobile C. elegans dauer larvae” value in experiment [1] is 1. The “proportion of mobile D. dipsaci” value in the experiment on Ditylenchus dipsaci was 1.

Regarding `c1csc(-c2nnc(-c3cccs3)o2)c1`, in the experiment with Meloidogyne hapla J2, the “proportion of mobile M. hapla J2” value was 0.754. Moreover, the “proportion of mobile C. elegans dauer larvae” value in experiment [1] was 0.786. For the same molecule, in the experiment on Ditylenchus dipsaci, the “proportion of mobile D. dipsaci” value is 0.769 (active).

On to `COc1ccc(-c2noc(COc3ccc(Cl)c(C)c3)n2)cc1`, for which the “proportion of mobile M. hapla J2” value with Meloidogyne hapla J2 was 1.02. In addition, the “proportion of mobile C. elegans dauer larvae” value in experiment [1] was 1. Also, the “proportion of mobile D. dipsaci” value in the experiment with Ditylenchus dipsaci is 1.

Regarding `Brc1ccc(-c2nc(-c3ccccc3)no2)cc1`, the “proportion of mobile M. hapla J2” value with Meloidogyne hapla J2 was 1. Also, the “proportion of mobile C. elegans dauer larvae” value in experiment [1] is 1. Further, the “proportion of mobile D. dipsaci” value in the experiment with Ditylenchus dipsaci was 1.

Turning to `Cc1ccc(-c2noc(-c3ccc(C)cc3Cl)n2)cc1`, the “proportion of mobile M. hapla J2” value in the experiment on Meloidogyne hapla J2 was 0.893. For the same molecule, the “proportion of mobile C. elegans dauer larvae” value in experiment [1] was 1. In the experiment on Ditylenchus dipsaci, the “proportion of mobile D. dipsaci” value was 1.

Take `COc1ccc(OC(C)c2nc(-c3ccccn3)no2)cc1` (configuration not stated): in the experiment on Meloidogyne hapla J2, the “proportion of mobile M. hapla J2” value was 1.03. The “proportion of mobile C. elegans dauer larvae” value in experiment [1] was 1. The “proportion of mobile D. dipsaci” value in the experiment on Ditylenchus dipsaci is 1.

As to `Cc1cc(OCc2nc(-c3ccccc3)no2)cc(C)c1Cl`, in the experiment with Meloidogyne hapla J2, the “proportion of mobile M. hapla J2” value is 1.05. Besides, the “proportion of mobile C. elegans dauer larvae” value in experiment [1] was 1. Moreover, the “proportion of mobile D. dipsaci” value with Ditylenchus dipsaci is 1.

In the case of `Cc1cc(OC(C)c2nc(-c3cccnc3)no2)ccc1Cl` (configuration not stated), the “proportion of mobile M. hapla J2” value in the experiment with Meloidogyne hapla J2 was 0.862. Further, the “proportion of mobile C. elegans dauer larvae” value in experiment [1] was 1. The “proportion of mobile D. dipsaci” value in the experiment on Ditylenchus dipsaci is 1.

For the molecule `O=C(CSc1nnc(-c2ccccc2)o1)Nc1ccc(Br)cc1F`, the “proportion of mobile M. hapla J2” value with Meloidogyne hapla J2 was 0.992. Also, the “proportion of mobile C. elegans dauer larvae” value in experiment [1] is 1. Also, in the experiment with Ditylenchus dipsaci, the “proportion of mobile D. dipsaci” value is 1.

As to `CCOc1cc(-c2nc(-c3ccccc3OC)no2)cc(OCC)c1OCC`, the “proportion of mobile M. hapla J2” value in the experiment on Meloidogyne hapla J2 was 0.978. Besides, the “proportion of mobile C. elegans dauer larvae” value in experiment [1] is 1. For the same molecule, the “proportion of mobile D. dipsaci” value in the experiment with Ditylenchus dipsaci is 1.

In the case of `Cc1cccc(-c2noc(COc3ccc(C)cc3C)n2)c1`, in the experiment on Meloidogyne hapla J2, the “proportion of mobile M. hapla J2” value is 1.09. Further, the “proportion of mobile C. elegans dauer larvae” value in experiment [1] was 1. The “proportion of mobile D. dipsaci” value in the experiment on Ditylenchus dipsaci is 1.

As for `Brc1ccc(OCc2nc(-c3ccc4c(c3)OCO4)no2)cc1`, the “proportion of mobile M. hapla J2” value in the experiment with Meloidogyne hapla J2 is 0.943. In addition, the “proportion of mobile C. elegans dauer larvae” value in experiment [1] is 1. The “proportion of mobile D. dipsaci” value in the experiment with Ditylenchus dipsaci is 1.

As for `Cc1cc(OCc2nc(-c3ccccc3)no2)ccc1Br`, in the experiment with Meloidogyne hapla J2, the “proportion of mobile M. hapla J2” value was 0.932. In addition, the “proportion of mobile C. elegans dauer larvae” value in experiment [1] was 1. For the same molecule, in the experiment with Ditylenchus dipsaci, the “proportion of mobile D. dipsaci” value was 1.

Take `COc1ccc(-c2nnc(SCC(=O)Nc3ccc(Cl)c(Br)c3)o2)cc1`: in the experiment on Meloidogyne hapla J2, the “proportion of mobile M. hapla J2” value is 0.933. The “proportion of mobile C. elegans dauer larvae” value in experiment [1] is 1. Further, in the experiment with Ditylenchus dipsaci, the “proportion of mobile D. dipsaci” value is 1.

In the case of `Ic1ccccc1-c1nc(-c2cccnc2)no1`, the “proportion of mobile M. hapla J2” value in the experiment with Meloidogyne hapla J2 was 1.02. Also, the “proportion of mobile C. elegans dauer larvae” value in experiment [1] is 1. The “proportion of mobile D. dipsaci” value in the experiment on Ditylenchus dipsaci was 1.

As for `COc1cccc(-c2noc(COc3ccc(Cl)cc3)n2)c1`, the “proportion of mobile M. hapla J2” value in the experiment with Meloidogyne hapla J2 was 0.993. Further, in experiment [1], the “proportion of mobile C. elegans dauer larvae” value is 1. In addition, the “proportion of mobile D. dipsaci” value in the experiment on Ditylenchus dipsaci is 1.

As for `Clc1ccc(-c2noc(-c3cccnc3)n2)cc1`, the “proportion of mobile M. hapla J2” value with Meloidogyne hapla J2 was 1. In addition, in experiment [1], the “proportion of mobile C. elegans dauer larvae” value was 0.452 (active). Also, the “proportion of mobile D. dipsaci” value with Ditylenchus dipsaci is 1.

For the molecule `Cc1ccc(OCc2nc(-c3ccccc3)no2)cc1C`, in the experiment on Meloidogyne hapla J2, the “proportion of mobile M. hapla J2” value was 1.1. The “proportion of mobile C. elegans dauer larvae” value in experiment [1] was 1. The “proportion of mobile D. dipsaci” value in the experiment on Ditylenchus dipsaci is 1.

Turning to `O=S(=O)(CCC(F)=C(F)F)c1ncc(Cl)s1` [fluensulfone], in the experiment on Meloidogyne hapla J2, the “proportion of mobile M. hapla J2” value is 0.0622 (active). In experiment [1], the “proportion of mobile C. elegans dauer larvae” value is 1. Moreover, in the experiment with Ditylenchus dipsaci, the “proportion of mobile D. dipsaci” value was 1.

With `COc1ccc(-c2noc(-c3ccccc3C)n2)cc1`, the “proportion of mobile M. hapla J2” value in the experiment on Meloidogyne hapla J2 was 0.898. The “proportion of mobile C. elegans dauer larvae” value in experiment [1] was 0.533 (active). In addition, the “proportion of mobile D. dipsaci” value with Ditylenchus dipsaci is 1.

Turning to `Cc1cccc(-c2noc(-c3cccc(Br)c3)n2)c1`, the “proportion of mobile M. hapla J2” value with Meloidogyne hapla J2 is 0.87. The “proportion of mobile C. elegans dauer larvae” value in experiment [1] is 1. Moreover, in the experiment with Ditylenchus dipsaci, the “proportion of mobile D. dipsaci” value was 1.

On to `C=C(C)COc1ccc(-c2nc(-c3cccnc3)no2)cc1`, for which, in the experiment with Meloidogyne hapla J2, the “proportion of mobile M. hapla J2” value was 0.919. The “proportion of mobile C. elegans dauer larvae” value in experiment [1] is 1. Moreover, in the experiment with Ditylenchus dipsaci, the “proportion of mobile D. dipsaci” value was 1.

`N#Cc1ccccc1NC(=O)CSc1nnc(-c2ccccc2)o1`: the “proportion of mobile M. hapla J2” value in the experiment with Meloidogyne hapla J2 was 0.955. Besides, in experiment [1], the “proportion of mobile C. elegans dauer larvae” value is 1. Moreover, the “proportion of mobile D. dipsaci” value with Ditylenchus dipsaci is 1.

Regarding `COc1ccc(-c2nnc(SCc3c(Cl)cccc3Cl)o2)cc1`, in the experiment with Meloidogyne hapla J2, the “proportion of mobile M. hapla J2” value was 1. For the same molecule, the “proportion of mobile C. elegans dauer larvae” value in experiment [1] was 1. Also, the “proportion of mobile D. dipsaci” value in the experiment on Ditylenchus dipsaci is 1.

For the molecule `Clc1ccc(-c2noc(COc3ccccc3Cl)n2)cc1`, the “proportion of mobile M. hapla J2” value in the experiment with Meloidogyne hapla J2 is 0.891. The “proportion of mobile C. elegans dauer larvae” value in experiment [1] was 1. In addition, the “proportion of mobile D. dipsaci” value in the experiment with Ditylenchus dipsaci was 1.
